PubChem BioAssay AID720650 (Broad Institute, 2013)
The source made the active and inactive calls. How the calls were made is not given here.

Experiment: Biochemical counterscreen for C difficile toxins, absence of UDPG, inhibitor dose response (AID 720650)
Details: series mostly up to 19.5 µM

SMILES | AC50
CN(C)c1ccc(/C=C/c2cccc[n+]2[O-])cc1 | inactive
Cc1cccc(NC(=O)c2ccc(N3CCOCC3)c([N+](=O)[O-])c2)n1 | inactive
O=C(N/N=C/c1cccc([N+](=O)[O-])c1)c1ccc(Br)cc1 | inactive
COc1cccc2sc(NNC(=O)C3COc4ccccc4O3)nc12 (stereo not drawn) | 0.972 µM (active)
CC(=O)N(C)C[C@@H]1Oc2cc(/C=C/c3ccccc3)ccc2S(=O)(=O)N([C@H](C)CO)C[C@@H]1C | > 39 µM (inactive)
Cc1c(C(=O)c2ccccc2)c2ccccn2c1CCc1ccccn1 | inactive
O=C(CNS(=O)(=O)c1ccccc1)N/N=C/c1ccc(O)cc1 | 14.9 µM (active)
CCCC(=O)Nc1ccc2c(c1)OC[C@H](C)N(CC1CCCC1)C[C@H](C)[C@@H](OC)CN(C)C2=O | inactive
COc1ccc(NC(=O)CN(C)C(=O)c2cccc(NS(=O)(=O)c3ccc(Br)cc3)c2)cc1 | inactive
CCCNC(=O)N1CC[C@@H]2[C@@H](CO)N(C)c3ccc(-c4ccc(F)cc4)cc3[C@@H]21 | 4.27 µM (active)
COc1ccc(/C=C\c2onc(C)c2S(=O)(=O)N2CCC(C(=O)NCCC(C)C)CC2)cc1 | inactive
CC(=O)Nc1ccc(OC(=O)Oc2ccc(NC(C)=O)cc2)cc1 | > 39 µM (inactive)
COc1cc(/C(C)=N/NC(=O)CSc2nnc(C)s2)ccc1O | inactive
FC(F)(F)c1cc(Cl)c2nc(-c3ccccc3)c(Cc3ccsc3)n2c1 | inactive
CN(C)/C=C(\C#N)C(=O)Nc1ccc(O)cc1F | 9.11 µM (active)
COc1cc(N=Nc2c(C)n(C)n(-c3ccccc3)c2=O)ccc1N | inactive
O=c1onc(-c2ccccc2)n1Cc1ccc([N+](=O)[O-])cc1 | inactive
Cc1ccc(Cc2c(-c3ccc(C)cc3)nc3ccc(Cl)cn23)cc1 | inactive
O=C(O)c1ccc2c(c1)N(Cc1cccc(F)c1)C(=O)CS2 | inactive
Cc1nc(-c2ccccn2)nc(SCC(=O)c2ccc(F)cc2)c1Cl | inactive
COc1ccc(NC(=O)Cn2cnc3sc(C)c(S(=O)(=O)N4CCOCC4)c3c2=O)c(OC)c1 | inactive
CCNC(=O)C[C@H]1CC[C@@H]2[C@@H](COc3ccc(NC(C)=O)cc3C(=O)N2C)O1 | inactive
Oc1ccc(-c2cn3ccccc3n2)cc1 | 4.42 µM (active)
